# Measurements reported in PubChem BioAssay (EPA / NIEHS).
# Active and inactive are the calls of the source. The calls were made as follows: active = hit-call score of the fitted dose curve at least 0.9, where 1 is the maximum; inactive = score below 0.9.
# Columns and labels:
# [1] = ATG_CRE_CIS: Attagene CIS-FACTORIAL HepG2 Assay for human cAMP Responsive Element (CRE) binding protein 3 (AID 2282926); details: HepG2 CRE cis-reporter, Attagene multiplexed mRNA; actives raise or lower the signal
# Method in brief: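 Transfected HepG2 were treated for 24 hours, then RNA was extracted and reporter cDNA amplified with sequence-specific primers. Labelled fragments were separated by capillary electrophoresis, and the CRE signal was fitted bidirectionally with DMSO as baseline.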
# [2] = ATG_DR4_LXR_CIS: Attagene CIS-FACTORIAL HepG2 Assay for human Liver X Receptor (LXR), DR4 submotif (AID 2282929); details: HepG2 Attagene DR4 cis-reporter, mRNA transcription; actives raise or lower the signal
# Method in brief: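 DR4 cis-reporter in HepG2, 24 h exposure. Detection: RT-PCR, 6-FAM labelling, CE fragment analysis. Endpoint fitted bidirectionally, DMSO = baseline.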
# [3] = ATG_AP_1_CIS: Attagene CIS-FACTORIAL HepG2 Assay for human Activator Protein 1 (AP-1) (AID 2282931); details: HepG2 Attagene cis-factorial AP-1 reporter mRNA; actives raise or lower the signal
# Method in brief: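 Cis-regulated reporter units transiently expressed in HepG2 report endogenous transcription-factor activity. Signal: reporter mRNA at 24 h, via RT-PCR and fluorescent capillary electrophoresis. Endpoint derived by bidirectional fitting, DMSO as negative control.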
# [4] = ATG_AP_2_CIS: Attagene CIS-FACTORIAL HepG2 Assay for human Activator Protein 2 (AP-2) (AID 2282932); details: HepG2 AP-2 cis-reporter, Attagene transcription factor profiling; actives raise or lower the signal
# Method in brief: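 Multiplexed mRNA reporter assay in HepG2: cis-regulated units report endogenous factor activity after 24 h treatment. Fluorescence from capillary electrophoresis of RT-PCR products gives the signal, with DMSO as baseline.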
# [5] = target: Transcription factor E2F1 (Homo sapiens) (UniProt Q01094); experiment: ATG_E2F_CIS: Attagene CIS-FACTORIAL HepG2 Assay for human E2F Transcription Factor 1 (AID 2282935); details: HepG2 Attagene cis-reporter, E2F reporter RNA transcripts; actives raise or lower the signal
# Method in brief: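 Measures reporter transcript levels via RT-PCR with capillary electrophoresis detection in HepG2 cells harboring cis-regulated reporter units; 24 h post-dose; bidirectional curve fitting with DMSO as baseline.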
# [6] = ATG_M_61_CIS: Attagene CIS-FACTORIAL HepG2 Assay for M61 Transcription Factor (Internal Marker) (AID 2282937); details: HepG2 Attagene CIS-FACTORIAL M61 internal marker reporter; actives raise or lower the signal
# Method in brief: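 Background-control endpoint: HepG2 cells with cis-regulated reporter constructs, 24 h exposure, reporter mRNA detected via fluorescent primer extension and capillary electrophoresis; values from bidirectional fitting with DMSO baseline.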
# [7] = ATG_EGR_CIS: Attagene CIS-FACTORIAL HepG2 Assay for human Early Growth Response 1 (EGR1) (AID 2282938); details: HepG2 Attagene CIS-FACTORIAL EGR reporter mRNA; actives raise or lower the signal
# Method in brief: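 Endpoint derived by bidirectional fitting versus DMSO vehicle. Method: cis-promoter reporter units transfected into HepG2, 24 h dosing, RNA isolation, RT-PCR with 6-FAM primer extension and HpaI digestion, then capillary electrophoresis fluorescence detection.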
# [8] = ATG_M_19_CIS: Attagene CIS-FACTORIAL HepG2 Assay for M19 Transcription Factor (Internal Marker) (AID 2282939); details: HepG2 Attagene CIS-FACTORIAL M19 internal marker reporter; actives raise or lower the signal
# Method in brief: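 HepG2 cells transiently transfected with cis-regulated multiplexed reporter units, dosed 24 h. Reporter mRNA quantified by RT-PCR and capillary electrophoresis; internal background marker fitted bidirectionally versus DMSO.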
# [9] = ATG_Ets_CIS: Attagene CIS-FACTORIAL HepG2 Assay for human Erythroblast Transformation Specific (ETS) (AID 2282941); details: HepG2 ETS cis-reporter transcription, actives raise or lower the signal
# Method in brief: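 HepG2 cells transfected with multiple cis-regulated reporter units measuring endogenous ETS-driven transcription, 24 h after dosing. Reporter mRNA quantified by RT-PCR with capillary electrophoresis; bidirectional fit relative to DMSO.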
# [10] = target: Hepatocyte nuclear factor 3-beta (Homo sapiens) (UniProt Q9Y261); experiment: ATG_FoxA2_CIS: Attagene CIS-FACTORIAL HepG2 Assay for human Forkhead box A2 (FOXA2) (AID 2282942); details: HepG2 cis-reporter transcription factor activity, 24 h; actives raise or lower the signal
# Method in brief: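 Measured: reporter mRNA induction or loss in HepG2 transiently carrying multiple cis-regulated reporter units, 24 h after dosing. Quantified by RT-PCR plus capillary electrophoresis, normalised to DMSO.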
# [11] = ATG_GATA_CIS: Attagene CIS-FACTORIAL HepG2 Assay for human GATA Binding Protein (AID 2282944); details: HepG2 GATA cis-element reporter, Attagene multiplex mRNA; actives raise or lower the signal
# Method in brief: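 HepG2 cells transiently transfected with multiplexed cis-element reporter units measure endogenous GATA activity; after 24 h compound exposure, reporter mRNA quantified by RT-PCR and capillary electrophoresis. Changes fitted in both directions vs DMSO.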
# [12] = ATG_GLI_CIS: Attagene CIS-FACTORIAL HepG2 Assay for human Zinc Finger Protein GLI1 (AID 2282945); details: HepG2, Attagene cis-factorial reporter mRNA, GLI element; actives raise or lower the signal
# Method in brief: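 Transiently transfected HepG2 cells report endogenous transcription factor activity via cis-element-driven reporter units. After 24 h compound exposure, reporter mRNA was measured by RT-PCR with capillary electrophoresis; bidirectional fitting against DMSO baseline.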
# [13] = ATG_ISRE_CIS: Attagene CIS-FACTORIAL HepG2 Assay for human Interferon Regulatory Factor 1 (IRF1) binding to an Interferon-Stimulated Response Element (ISRE) (AID 2282948); details: HepG2 ISRE cis-reporter (Attagene), mRNA transcription readout; actives raise or lower the signal
# Method in brief: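 Transiently transfected HepG2 cells carrying cis-element reporter units, dosed 24 hours. Reporter mRNA quantified by RT-PCR, fluorescent primer extension, HpaI digestion and capillary electrophoresis. Bidirectional fitting relative to DMSO.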
# [14] = ATG_M_32_CIS: Attagene CIS-FACTORIAL HepG2 Assay for M32 Transcription Factor (Internal Marker) (AID 2282949); details: HepG2 Attagene cis-factorial M32 reporter, mRNA; actives raise or lower the signal;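 also: background control marker of the multiplexed CIS panel rather than a real target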
# Method in brief: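 Internal background marker read-out: RT-PCR/capillary electrophoresis fluorescence of reporter transcripts from transiently transfected HepG2 cells after 24 h chemical exposure. Activity fitted bidirectionally relative to DMSO negative control.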
# [15] = ATG_M_06_CIS: Attagene CIS-FACTORIAL HepG2 Assay for M06 Transcription Factor (Internal Marker) (AID 2282950); details: HepG2 Attagene CIS-FACTORIAL M06 internal marker reporter; actives raise or lower the signal
# Method in brief: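 Internal background marker within multiplexed cis-reporter HepG2 system. Cells transiently transfected, dosed 24 h; reporter mRNA measured by RT-PCR, HpaI digestion and capillary electrophoresis. Bidirectional fit relative to DMSO.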
# [16] = ATG_MRE_CIS: Attagene CIS-FACTORIAL HepG2 Assay for human Metal Responsive Element (MRE) (AID 2282954); details: HepG2 MRE cis-reporter transcription, Attagene multiplex; actives raise or lower the signal
# Method in brief: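 Fluorescent reporter fragments separated by capillary electrophoresis give mRNA induction for the MRE unit after 24 h treatment of transfected HepG2 cells. Endogenous transcription-factor activity is read; DMSO serves as negative control and baseline.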
# [17] = target: Paired box protein Pax-6 (Homo sapiens) (UniProt P26367); experiment: ATG_Pax6_CIS: Attagene CIS-FACTORIAL HepG2 Assay for human Paired Box 6 (PAX6) (AID 2282956); details: HepG2 CIS-FACTORIAL PAX6 reporter transcription, RNA readout; actives raise or lower the signal
# Method in brief: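 HepG2 cells transiently transfected with cis-promoter-driven multiplexed reporter units sensing endogenous transcription factor activity; 24 h chemical exposure. Reporter mRNA quantified by RT-PCR, 6-FAM labelling, HpaI digestion and capillary electrophoresis; bidirectional fit versus DMSO baseline.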
# [18] = ATG_PXRE_CIS: Attagene CIS-FACTORIAL HepG2 Assay for human Pregnane X Receptor Element (PXRE) (AID 2282957); details: HepG2 Attagene CIS-FACTORIAL PXRE reporter, mRNA; actives raise or lower the signal
# Method in brief: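 Multiplexed cis-reporter assay in transiently transfected human HepG2 cells; 24 h chemical exposure. Reporter transcripts quantified by RT-PCR with fluorescent labeling and capillary electrophoresis.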
# [19] = target: Transcription factor Sp1 (Homo sapiens) (UniProt P08047); experiment: ATG_Sp1_CIS: Attagene CIS-FACTORIAL HepG2 Assay for human Specificity Protein 1 (Sp1) (AID 2282961); details: HepG2 Sp1 cis-reporter transcription, actives raise or lower the signal
# Method in brief: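 Endpoint reflects endogenous Sp1 transcriptional activity, not an exogenous fusion protein: HepG2 cells with transfected cis-regulated reporters, 24 h dosing, RT-PCR/capillary electrophoresis mRNA read-out, DMSO-normalised bidirectional fit.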
# [20] = target: Signal transducer and activator of transcription 3 (Homo sapiens) (UniProt P40763); experiment: ATG_STAT3_CIS: Attagene CIS-FACTORIAL HepG2 Assay for human Signal Transducer and Activator of Transcription 3 (STAT3) (AID 2282963); details: HepG2, Attagene cis-factorial STAT3 reporter transcription; actives raise or lower the signal
# Method in brief: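 Values derive from bidirectional fits relative to DMSO of reporter mRNA levels, measured by RT-PCR with capillary electrophoresis, in HepG2 cells carrying transiently transfected cis-regulated reporter units and exposed 24 h.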
# Sequence of Transcription factor Sp1 (Homo sapiens) (P08047 whole entry, looked up, the tested form may be a part): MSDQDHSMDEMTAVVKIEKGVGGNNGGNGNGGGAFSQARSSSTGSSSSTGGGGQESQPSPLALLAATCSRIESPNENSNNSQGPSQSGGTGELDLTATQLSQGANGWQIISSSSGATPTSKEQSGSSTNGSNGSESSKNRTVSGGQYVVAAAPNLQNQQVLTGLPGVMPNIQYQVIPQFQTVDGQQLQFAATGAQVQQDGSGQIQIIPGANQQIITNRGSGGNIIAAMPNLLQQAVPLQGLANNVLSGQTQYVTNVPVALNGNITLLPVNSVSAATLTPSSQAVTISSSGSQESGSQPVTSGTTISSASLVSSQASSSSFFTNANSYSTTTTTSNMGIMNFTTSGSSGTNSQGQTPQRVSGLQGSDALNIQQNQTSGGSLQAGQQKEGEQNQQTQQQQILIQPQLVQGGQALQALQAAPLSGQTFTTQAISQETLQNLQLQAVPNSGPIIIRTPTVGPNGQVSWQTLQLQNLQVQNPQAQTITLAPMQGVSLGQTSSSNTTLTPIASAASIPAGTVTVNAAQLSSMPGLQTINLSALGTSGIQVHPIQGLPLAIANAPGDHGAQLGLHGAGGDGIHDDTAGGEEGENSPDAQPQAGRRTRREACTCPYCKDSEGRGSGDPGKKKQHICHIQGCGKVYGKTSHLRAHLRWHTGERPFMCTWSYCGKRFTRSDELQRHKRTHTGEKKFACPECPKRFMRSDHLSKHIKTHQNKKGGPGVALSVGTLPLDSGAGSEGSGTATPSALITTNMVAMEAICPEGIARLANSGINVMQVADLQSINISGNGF
# Sequence of Paired box protein Pax-6 (Homo sapiens) (P26367 whole entry, looked up): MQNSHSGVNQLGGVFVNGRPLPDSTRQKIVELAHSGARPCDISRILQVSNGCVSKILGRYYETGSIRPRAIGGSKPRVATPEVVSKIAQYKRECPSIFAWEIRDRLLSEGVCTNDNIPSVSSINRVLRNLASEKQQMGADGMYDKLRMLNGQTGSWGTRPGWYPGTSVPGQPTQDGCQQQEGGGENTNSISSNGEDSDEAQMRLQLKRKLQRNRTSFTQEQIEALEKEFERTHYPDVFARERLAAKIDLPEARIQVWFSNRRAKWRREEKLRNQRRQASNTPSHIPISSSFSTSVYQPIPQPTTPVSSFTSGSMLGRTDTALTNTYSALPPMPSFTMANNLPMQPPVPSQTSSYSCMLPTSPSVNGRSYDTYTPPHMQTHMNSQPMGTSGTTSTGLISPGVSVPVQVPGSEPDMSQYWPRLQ
# Sequence of Signal transducer and activator of transcription 3 (Homo sapiens) (P40763 whole entry, looked up): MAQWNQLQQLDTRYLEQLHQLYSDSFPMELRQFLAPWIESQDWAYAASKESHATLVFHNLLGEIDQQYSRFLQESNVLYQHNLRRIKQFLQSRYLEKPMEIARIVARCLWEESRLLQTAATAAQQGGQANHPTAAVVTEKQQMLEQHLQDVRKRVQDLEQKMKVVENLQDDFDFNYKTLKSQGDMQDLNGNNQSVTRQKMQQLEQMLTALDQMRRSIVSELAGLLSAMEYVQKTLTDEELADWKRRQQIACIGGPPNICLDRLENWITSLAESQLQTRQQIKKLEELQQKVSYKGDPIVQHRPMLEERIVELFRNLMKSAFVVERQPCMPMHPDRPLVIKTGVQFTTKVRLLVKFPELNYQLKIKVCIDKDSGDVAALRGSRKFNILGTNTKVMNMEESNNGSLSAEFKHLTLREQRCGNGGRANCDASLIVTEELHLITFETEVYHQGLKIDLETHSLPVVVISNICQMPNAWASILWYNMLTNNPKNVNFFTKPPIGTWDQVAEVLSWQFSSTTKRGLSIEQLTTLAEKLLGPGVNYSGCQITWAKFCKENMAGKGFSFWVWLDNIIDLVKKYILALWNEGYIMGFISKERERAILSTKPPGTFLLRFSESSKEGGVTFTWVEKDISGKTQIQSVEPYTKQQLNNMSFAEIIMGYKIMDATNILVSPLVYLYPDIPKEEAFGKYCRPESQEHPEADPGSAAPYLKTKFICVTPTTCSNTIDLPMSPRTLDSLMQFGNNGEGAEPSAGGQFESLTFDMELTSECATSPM
# Sequence of Hepatocyte nuclear factor 3-beta (Homo sapiens) (Q9Y261 whole entry, looked up): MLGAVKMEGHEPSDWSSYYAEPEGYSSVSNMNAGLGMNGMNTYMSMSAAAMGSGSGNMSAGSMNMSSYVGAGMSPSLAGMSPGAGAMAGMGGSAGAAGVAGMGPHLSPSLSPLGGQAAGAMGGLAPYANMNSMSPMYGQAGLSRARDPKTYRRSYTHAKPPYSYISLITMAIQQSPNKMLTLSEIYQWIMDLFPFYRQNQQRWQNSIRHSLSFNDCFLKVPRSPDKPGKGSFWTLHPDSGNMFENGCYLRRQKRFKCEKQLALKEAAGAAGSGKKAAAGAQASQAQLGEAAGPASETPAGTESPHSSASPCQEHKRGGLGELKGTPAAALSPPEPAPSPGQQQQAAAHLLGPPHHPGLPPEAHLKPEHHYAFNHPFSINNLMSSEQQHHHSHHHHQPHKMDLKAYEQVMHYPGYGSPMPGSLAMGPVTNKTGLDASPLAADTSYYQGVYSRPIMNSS
# Sequence of Transcription factor E2F1 (Homo sapiens) (Q01094 whole entry, looked up): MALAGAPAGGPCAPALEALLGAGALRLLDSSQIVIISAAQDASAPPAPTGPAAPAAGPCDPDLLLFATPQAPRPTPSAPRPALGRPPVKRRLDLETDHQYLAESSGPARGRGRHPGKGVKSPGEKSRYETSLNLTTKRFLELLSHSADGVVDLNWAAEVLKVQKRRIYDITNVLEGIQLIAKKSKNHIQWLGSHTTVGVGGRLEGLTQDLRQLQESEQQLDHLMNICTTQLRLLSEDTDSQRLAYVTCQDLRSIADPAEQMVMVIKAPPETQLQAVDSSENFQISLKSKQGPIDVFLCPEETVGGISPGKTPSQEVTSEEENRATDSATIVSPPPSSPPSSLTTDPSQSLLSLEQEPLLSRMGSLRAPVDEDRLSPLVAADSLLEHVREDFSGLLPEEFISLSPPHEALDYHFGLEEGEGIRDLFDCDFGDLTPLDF
structure (smiles),measurement,setting,value
Clc1ccc(-c2ccccc2)cc1,outcome,[1],inactive
same,outcome,[2],inactive
same,AC50,[3],170 µM (active)
same,outcome,[4],inactive
same,outcome,[5],inactive
same,outcome,[6],inactive
same,outcome,[7],inactive
same,outcome,[8],inactive
same,outcome,[9],inactive
same,outcome,[10],inactive
same,outcome,[11],inactive
same,outcome,[12],inactive
same,outcome,[13],inactive
same,outcome,[14],inactive
same,outcome,[15],inactive
same,outcome,[16],inactive
same,outcome,[17],inactive
same,AC50,[18],42.7 µM (active)
same,AC50,[19],117 µM (active)
same,outcome,[20],inactive
CCNCC,outcome,[1],inactive
same,outcome,[2],inactive
same,outcome,[3],inactive
same,outcome,[4],inactive
same,outcome,[5],inactive
same,outcome,[6],inactive
same,outcome,[7],inactive
same,outcome,[8],inactive
same,outcome,[9],inactive
same,outcome,[10],inactive
same,outcome,[11],inactive
same,outcome,[12],inactive
same,outcome,[13],inactive
same,outcome,[14],inactive
same,outcome,[15],inactive
same,outcome,[16],inactive
same,outcome,[17],inactive
same,outcome,[18],inactive
same,outcome,[19],inactive
same,outcome,[20],inactive
C[N+](C)(C)CC(=O)[O-],outcome,[1],inactive
same,outcome,[2],inactive
same,outcome,[3],inactive
same,outcome,[4],inactive
same,outcome,[5],inactive
same,outcome,[6],inactive
same,outcome,[7],inactive
same,outcome,[8],inactive
same,outcome,[9],inactive
same,outcome,[10],inactive
same,outcome,[11],inactive
same,outcome,[12],inactive
same,outcome,[13],inactive
same,outcome,[14],inactive
same,outcome,[15],inactive
same,outcome,[16],inactive
same,outcome,[17],inactive
same,outcome,[18],inactive
same,outcome,[19],inactive
same,outcome,[20],inactive
O=CNC(N1CCN(C(NC=O)C(Cl)(Cl)Cl)CC1)C(Cl)(Cl)Cl (stereo not given),outcome,[1],inactive
same,outcome,[2],inactive
same,outcome,[3],inactive
same,outcome,[4],inactive
same,outcome,[5],inactive
same,outcome,[6],inactive
same,outcome,[7],inactive
same,outcome,[8],inactive
same,outcome,[9],inactive
same,outcome,[10],inactive
same,outcome,[11],inactive
same,outcome,[12],inactive
same,outcome,[13],inactive
same,outcome,[14],inactive
same,outcome,[15],inactive
same,outcome,[16],inactive
same,outcome,[17],inactive
same,AC50,[18],7.22 µM (active)
same,outcome,[19],inactive
same,outcome,[20],inactive
COC(=O)COc1ccc(Cl)cc1Cl,outcome,[1],inactive
same,outcome,[2],inactive
same,outcome,[3],inactive
same,outcome,[4],inactive
same,outcome,[5],inactive
same,outcome,[6],inactive
same,outcome,[7],inactive
same,outcome,[8],inactive
same,outcome,[9],inactive
same,outcome,[10],inactive
same,outcome,[11],inactive
same,outcome,[12],inactive
same,outcome,[13],inactive
same,outcome,[14],inactive
same,outcome,[15],inactive
same,outcome,[16],inactive
same,outcome,[17],inactive
same,outcome,[18],inactive
same,outcome,[19],inactive
same,outcome,[20],inactive
CC(C)COP(=O)(OCC(C)C)OCC(C)C,outcome,[1],inactive
same,AC50,[2],57.9 µM (active)
same,outcome,[3],inactive
same,outcome,[4],inactive
same,outcome,[5],inactive
same,outcome,[6],inactive
same,outcome,[7],inactive
same,outcome,[8],inactive
same,outcome,[9],inactive
same,outcome,[10],inactive
same,outcome,[11],inactive
same,outcome,[12],inactive
same,outcome,[13],inactive
same,outcome,[14],inactive
same,outcome,[15],inactive
same,outcome,[16],inactive
same,outcome,[17],inactive
same,AC50,[18],2.21 µM (active)
same,outcome,[19],inactive
same,outcome,[20],inactive
ClC1=C(Cl)[C@]2(Cl)[C@@H]3[C@@H](Cl)[C@H](Cl)C[C@@H]3[C@@]1(Cl)C2(Cl)Cl,outcome,[1],inactive
same,outcome,[2],inactive
same,outcome,[3],inactive
same,outcome,[4],inactive
same,outcome,[5],inactive
same,outcome,[6],inactive
same,outcome,[7],inactive
same,outcome,[8],inactive
same,outcome,[9],inactive
same,outcome,[10],inactive
same,outcome,[11],inactive
same,outcome,[12],inactive
same,outcome,[13],inactive
same,outcome,[14],inactive
same,outcome,[15],inactive
same,outcome,[16],inactive
same,outcome,[17],inactive
same,outcome,[18],inactive
same,outcome,[19],inactive
same,outcome,[20],inactive
